In the library only some 1% were active in any assay of this set; here they are far more common.
EphB4 antag = EphB4-ephrin-B2 interaction antagonists, primary screen, biochemical, TNYL-RAW peptide probe, fluorescence polarization | Ephrin type-B receptor 4 (Homo sapiens), P54760 | EphB4 LBD / TNYL-RAW-Alexa532 peptide | inhibition, % at 7 µM | 97,000 tested, 0.15% active | AID 720, 2007;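 active = inhibition above the screen-wide mean inhibition plus 3 SD, cut at about 15% in these data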;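 also: 0% = DMSO wells and 100% = excess unlabeled TNYL-RAW peptide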
PLK1 kinase inh = human PLK1 kinase inhibitors, primary screen, biochemical, TR-FRET; Serine/threonine-protein kinase PLK1 (Homo sapiens), P53350; inhibition, % at 10 µM; AID 619, 2007; 97,000 tested, 0.53% active; recombinant PLK1 kinase, TR-FRET peptide phosphorylation;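 active = inhibition of 50% or more in the single-concentration screen; inactive = inhibition below 50%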;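 also: 0% = DMSO max control and 100% = H-89 dihydrochloride min control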
Target sequence (P53350 whole entry, looked up): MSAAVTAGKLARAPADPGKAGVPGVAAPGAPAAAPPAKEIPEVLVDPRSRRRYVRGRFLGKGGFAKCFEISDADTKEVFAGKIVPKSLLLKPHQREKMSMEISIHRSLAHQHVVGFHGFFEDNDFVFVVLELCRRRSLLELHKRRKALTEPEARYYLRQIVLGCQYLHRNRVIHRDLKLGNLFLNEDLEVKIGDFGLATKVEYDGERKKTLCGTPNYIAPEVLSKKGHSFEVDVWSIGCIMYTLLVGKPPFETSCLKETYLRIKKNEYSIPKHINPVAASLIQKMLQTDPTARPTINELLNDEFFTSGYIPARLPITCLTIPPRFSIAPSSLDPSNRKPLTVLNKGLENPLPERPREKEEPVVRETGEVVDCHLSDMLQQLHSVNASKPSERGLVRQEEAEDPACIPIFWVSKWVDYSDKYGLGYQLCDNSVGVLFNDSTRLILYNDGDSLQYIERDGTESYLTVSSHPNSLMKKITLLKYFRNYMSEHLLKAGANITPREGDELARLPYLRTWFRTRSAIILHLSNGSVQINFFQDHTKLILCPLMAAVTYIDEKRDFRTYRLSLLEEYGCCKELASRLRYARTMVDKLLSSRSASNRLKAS
sEH act = soluble epoxide hydrolase activators, primary screen, biochemical, human sEH; 91,000 tested, 0.04% active; activation, % at 2 µM; purified human sEH enzymatic activity, activator screen; in the data active = activation above about 37%
sEH inh = soluble epoxide hydrolase inhibitors, primary screen, biochemical, human sEH. recombinant human sEH enzymatic activity assay. inhibition, % at 2 µM. 91,000 tested, 0.34% active; in the data active = inhibition above about 80%
Plk1 PBD FP = Plk1 polo box domain binding inhibitors, primary screen, biochemical, fluorescence polarization; Serine/threonine-protein kinase PLK1 (Homo sapiens), P53350; Plk1 PBD phosphopeptide binding; inhibition, %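 (tested at about 20 µM)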; 97,000 tested, 0.13% active; AID 693, 2007; in the data active = inhibition above about 34%, passing the limit was not always enough
The depositor's hits bear a star; · = no result given; [ ] = another dose, or the depositor's remark.

SMILES | EphB4 antag | PLK1 kinase inh | sEH act | sEH inh | Plk1 PBD FP
O=C(CCC1CCCCC1)NNC(=O)NC12CC3CC(CC(C3)C1)C2 | -3 | -18 | -84 | 84* | -15
CSC1=C(C#N)C(c2ccc(C(C)C)cc2)CC(=O)N1 (stereo unspecified) | 0 | 66* | · | · | 3
CC(O)c1cccc(NC(=O)CCC(=O)O)c1 (stereo unspecified) | 19* | -10 | 21 | -22 | 0
CC(C)(C)c1ccc(C(=O)N2CCC(C(=O)NCCC3=CCCCC3)CC2)cc1 | -8 | 1 | -85 | 86* | 22
Cc1cccc(N(C(=O)Nc2ccccc2)C2=NCC(C)S2)c1 (stereo unspecified) | 3 | 67* | · | · | -11
COCCn1c(CN2CCN(C)CC2)nc2c1c(=O)n(C)c(=O)n2C | 3 | 66* | · | · | -23
COc1ccc(C(C)NC(=O)c2ccccc2)cc1 (stereo unspecified) | 16* | 6 | -8 | 6 | 26
O=C(C1CCN(S(=O)(=O)c2cccc3cccnc23)CC1)N1CCN(c2ccc(Cl)cc2)CC1 | -1 | -16 | 16 | -14 | 10
CCOc1ccc(NC(=O)NCC2CCN(c3ccc(OC)cc3)C2)cc1 (stereo unspecified) | 0 | -9 | -88 | 88* | -4
O=C(NCCC1=CCCCC1)NC1CCCCC1 | 8 | 4 | -94 | 94* | -7
O=C(O)C1CCCCC1C(=O)Nc1ccc(F)cc1F (stereo unspecified) | -3 | -11 | -6 | 5 | 3
O=C(Nc1cc(Cl)cc(Cl)c1)c1cnn2cccnc12 | -1 | 16 | -10 | 10 | 3
O=C(CCCOc1ccccc1)Nc1ccc(Br)cc1 | 4 | -9 | -77 | 76 | -9
COc1cccc(CNC(=O)C2CCC(CNS(=O)(=O)c3cccc4nsnc34)CC2)c1 (stereo unspecified) | 7 | -9 | -80 | 80* | -14
Cc1nnc(SCC(=O)NC2CC2)n1CCc1ccccc1 | 4 | -15 | 14 | -14 | 4
CC(Cc1cccs1)NC(=O)Nc1ccccc1 (stereo unspecified) | 6 | -3 | -58 | 58 | -14
COc1ccc(S(=O)(=O)O/N=C2\CCCc3ccccc32)cc1 | -2 | -7 | -1 | -1 | -9
Cc1ccc(-c2ccc(C(=O)O)[nH]2)cc1 | 16* | -4 | -2 | 1 | 16
COc1ccc(NC(=O)/C(Cl)=C(/Cl)S(=O)(=O)Cc2ccc(C)cc2)cn1 | -3 | -5 | 11 | -14 | 16
CC(C)CC(=O)NC(=S)Nc1ccccc1C(=O)Nc1ccccc1 | -5 | -10 | -6 | 4 | -2
O=C(N/N=C/c1cc([N+](=O)[O-])ccc1N1CCNCC1)c1ccc([N+](=O)[O-])cc1 | 4 | -4 | 6 | -9 | 15
COc1ccc(/C=N/N=C2/NC(=O)C(c3ccccc3)(c3ccccc3)S2)cc1 | 5 | -12 | 2 | 0 | 4
O=C(NC1CCCCC1)N1CCCC(c2nc(-c3cccs3)no2)C1 (stereo unspecified) | -5 | -25 | -96 | 96* | 21
CC(C)c1nc2n[nH]c(N)c2c2c1CCC2 | 0 | 5 | 19 | -17 | 5
CCc1c(C)nc2ncnn2c1N1CCC(C(=O)Nc2ccc(C)cc2)CC1 | 5 | 7 | -83 | 83* | -14
SMILES | EphB4 antag | PLK1 kinase inh | sEH act | sEH inh | Plk1 PBD FP
COc1ccc(C(NC(=O)c2ccc(-c3ccccc3)cc2)c2ccccc2)cc1 (stereo unspecified) | 1 | 0 | 1 | 0 | -25
CSc1cccc(-n2c(C)cc(C(N)=O)c2C)c1 | 16* | 0 | 2 | -2 | -7
CC(C)(C)n1nnnc1CN1CCC(NC(=O)NC2CCCCC2)CC1 | -9 | -16 | -97 | 97* | -6
CC1CN(Cc2nc3c(c(=O)[nH]c(=O)n3C)n2CC(N)=O)CC(C)O1 (stereo unspecified) | -7 | 51* | -2 | 4 | 8
O=C(Nc1ccccc1)Nc1ccc(S(=O)(=O)N2CCCCC2)cc1 | -7 | 5 | -92 | 92* | 7
CC(C)c1ccc(CN2CCC(C(=O)NCc3cccnc3)CC2)cc1 | -3 | -12 | -11 | 13 | -8
CC(C)CNC(=O)CSc1nnc(-c2cccc(S(=O)(=O)N3CCCCC3)c2)o1 | 1 | -12 | -62 | 62 | 24
O=C(CCC1COc2ccccc2O1)Nc1cccnc1 (stereo unspecified) | -8 | -13 | 5 | -8 | 15
Cc1ccc(Cn2c(SCCN3CCCCC3)nc3c2c(=O)n(C)c(=O)n3C)cc1 | 16* | -19 | 0 | 0 | -17
COc1ccc(S(=O)(=O)Cc2ccc(C(=O)N3CCN(c4ccccn4)CC3)o2)cc1 | 0 | 66* | · | · | -15
COc1ccc(CCn2c(C)cc(C(=O)CSc3nnc(N)s3)c2C)cc1 | 16* | -8 | -9 | 10 | -2
Oc1[nH]c2ccccc2c1N=Nc1nc2ccccc2s1 | 15* | -16 | 0 | 0 | -8
COc1ccc(Oc2ccccc2C=O)cc1 | 1 | -15 | 9 | -10 | -18
CC1(C)Cc2c(sc3c2C2=NCCN2C=N3)CO1 | 1 | 57* | 1 | 1 | 11
Cc1nc(-c2ccccc2)sc1-c1nc(-c2cccs2)ncc1S(=O)(=O)c1ccccc1 | 0 | -26 | · | · | -21
COc1ccc(-n2c(Cc3cccn3C)nnc2SCC(=O)Nc2cccc(NC(C)=O)c2)cc1 | 6 | -3 | · | · | 1
Cn1c(=NC(=O)C2CC2)sc2cccc(F)c21 | -3 | 67* | · | · | 28
CCCCn1c(CN(Cc2ccccc2)Cc2ccccc2)nc2c1c(=O)n(C)c(=O)n2C | -7 | -4 | -4 | 6 | 30
Cc1ccc(C(=O)/C=C/c2ccc3c(c2)OCO3)o1 | -6 | 64* | 8 | -7 | -33
C=CCOc1cccc(C2C(C(=O)c3ccco3)=C(O)C(=O)N2CCN(CC)CC)c1 (stereo unspecified) | -6 | 52* | · | · | -1
CCOC(=O)c1ccc(NC(=O)CCc2nc(-c3ccc(Cl)cc3)no2)cc1 | 1 | -4 | -7 | 6 | 8
Cc1c2cc(O)c(=O)cc-2oc2cc(O)c(O)cc12 | 49*[fluorescence artefact?] | 36 | 13 | -11 | 130*
Brc1ccc(OCCOCCOc2cccc3cccnc23)cc1 | 4 | -3 | 58* | -54 | -22
Cc1noc(C(=O)N2CC3(C)CC2CC(C)(C)C3)c1Cl (stereo unspecified) | 0 | 70* | · | · | 12
CCOc1ccc(CCNC(=O)CCCN2C(=O)c3ccccc3C2=O)cc1OCC | 4 | -9 | -20 | 20 | -15
N#C/C(=N\Nc1ccccc1Cl)C(=O)c1ccccc1 | 2 | -8 | 4 | -2 | -10

Assay outcomes: PubChem, several laboratories
